Experimental data published in PubChem BioAssay AID624034 (National Center for Advancing Translational Sciences (NCATS), 2012).
Results filed as inconclusive are left out. Calls of active or inactive are those of the source. Calls follow the shape of the dose curve; as a rule, active = well fitted inhibition curve with a large enough effect; inconclusive = small, poorly fitted or top-dose-only effect; inactive = flat fitted curve, though single readings scatter.

These compounds were tested against Dual specificity protein kinase CLK4 (Homo sapiens) (UniProt Q9HAZ1) (assay: Reaction Biology data for inhibitors of CLK4: Probe SAR). Settings: Reaction Biology CLK4 kinase assay, 10 uM ATP; series mostly up to 10 µM.
Sequence of Dual specificity protein kinase CLK4 (Homo sapiens) (Q9HAZ1 whole entry, looked up, canonical isoform): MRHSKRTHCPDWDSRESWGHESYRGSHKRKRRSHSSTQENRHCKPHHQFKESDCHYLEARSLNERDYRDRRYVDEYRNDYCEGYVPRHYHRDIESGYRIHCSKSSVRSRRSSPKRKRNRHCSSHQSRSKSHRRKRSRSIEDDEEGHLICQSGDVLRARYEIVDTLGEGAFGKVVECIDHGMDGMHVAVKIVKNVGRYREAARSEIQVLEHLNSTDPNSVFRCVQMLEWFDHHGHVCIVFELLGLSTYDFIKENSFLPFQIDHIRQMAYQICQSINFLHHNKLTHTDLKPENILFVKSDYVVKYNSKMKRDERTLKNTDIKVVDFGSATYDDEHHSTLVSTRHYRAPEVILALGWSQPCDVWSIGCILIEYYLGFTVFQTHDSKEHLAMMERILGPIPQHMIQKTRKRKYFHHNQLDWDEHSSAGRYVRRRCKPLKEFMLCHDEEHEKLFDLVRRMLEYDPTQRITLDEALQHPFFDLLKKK
Excerpt: Alternative splicing of pre-mRNAs plays a major role in the regulation of eukaryotic gene expression. Alternative splicing is now thought to be one of the primary reasons for the complexity of higher organisms leading to an average of three protein isoforms per gene. Aberrant splicing can lead to a number of diseases and is known to play a role in rare genetic diseases such as progeria syndrome. Hutchinson-Gilford Progeria Syndrome (HGPS) is a pediatric premature aging disease caused by a spontaneous mutation in the lamin A/C (LMNA) gene due to a single point mutation in the lamin A gene effecting 1 in 4 million people. To identify both specific splicing modulators of the lamin A gene as well as general splicing modulators, a cell-based HTS assay was developed using a minigene reporter system (AIDs, 1459 & 1487). […] This AID summarizes the characterization of lead compounds in Clk4. NIH Molecular Libraries Probe Production Centers Network [MLPCN] NIH Chemical Genomics Center [NCGC] MLPCN Grant: MH084827 Assay Submitter (PI): Tom Misteli
Compound IC50s were determined at Reaction Biology (http://www.reactionbiology.com) with ten concentration points starting at 10 uM in the assay using a 3-fold dilution series. The control compound staurosporine was also tested in the 10-dose IC50 mode with the same 3-fold serial dilution, again starting at 10 uM. All kinase reactions were performed using 10 uM ATP in the assay. 100% activity was taken from kinase reactions with DMSO alone (the vehicle used for compound stock solutions).
COc1ccc(-c2ccnc(NCc3ccc(Cl)c(Cl)c3)n2)cc1 was tested, and the Potency was 91.7 nM (active).
With Clc1cc(Cl)cc(CNc2ncncc2-c2ccc3c(c2)OCO3)c1 the Potency was 68.2 nM (active).
In the case of Cc1c(-c2ccnc(NCc3cccnc3)n2)sc(=O)n1C, the Potency is reported as 87.8 nM (active).
For c1cncc(CNc2ccnc(-c3ccc4[nH]ncc4c3)n2)c1, the Potency was 574 nM (active).
For c1cncc(CNc2ccnc(-c3ccc4cn[nH]c4c3)n2)c1, the Potency was 1290 nM (active).
With Brc1ccc(CNc2nccc(-c3ccc4c(c3)OCO4)n2)cc1Br the Potency was 17.7 nM (active).
Brc1cc(Br)cc(CNc2nccc(-c3ccc4c(c3)OCO4)n2)c1 was tested, and the Potency was 9.4 nM (active).
c1cncc(CNc2nccc(-c3ccc4[nH]ncc4c3)n2)c1 was tested, and the Potency was 60 nM (active).
In the case of Clc1ccc(CNc2nccc(-c3ccc4c(c3)OCCO4)n2)cc1Cl, the Potency is reported as 13.1 nM (active).
For c1cc(-c2ccc3c(c2)OCO3)nc(Nc2ccc3c(c2)OCO3)n1, the Potency was 74.8 nM (active).
For COc1ccc(-c2ccnc(NCc3ccc(Cl)cc3)n2)cc1, the Potency was 319 nM (active).
In the case of FC(F)(F)c1cccc(Nc2nccc(-c3ccc4c(c3)OCO4)n2)c1, the Potency is reported as 41.7 nM (active).
In the case of Clc1ccc(CNc2nccc(-c3ccc4[nH]ncc4c3)n2)cc1Cl, the Potency is reported as 30.3 nM (active).
Cc1nc(CN(C)c2ncnc3ccc(-c4ccc5c(c4)OCO5)cc23)cs1 was tested, and the Potency was 15.9 nM (active).
For Clc1ccc(CNc2nccc(-c3ccc4cn[nH]c4c3)n2)cc1Cl, the Potency was 123 nM (active).
In the case of COc1cccc(-c2ccnc(NCc3ccc(Cl)c(Cl)c3)n2)c1, the Potency is reported as 3860 nM (active).
For Clc1ccc(CNc2ncncc2-c2ccc3c(c2)OCO3)cc1Cl, the Potency was 526 nM (active).
COc1cccc(-c2ccnc(NCc3ccc(Cl)cc3)n2)c1 was tested, and the Potency was 6810 nM (active).
O=[N+]([O-])c1cc(Nc2nccc(-c3ccc4c(c3)OCO4)n2)cc(C(F)(F)F)c1 was tested, and the Potency was 23.1 nM (active).
Cc1c(-c2ccnc(NCc3ccc(Cl)cc3)n2)sc(=O)n1C was tested, and the Potency was 273 nM (active).
With Cc1nc(CN(C)c2ncnc3ccc(-c4ccc5[nH]ncc5c4)cc23)cs1 the Potency was 37.7 nM (active).
For Clc1ccc(CNc2nccc(-c3ccc4c(c3)OCO4)n2)cc1Cl, the Potency was 14.4 nM (active).
With c1nc(NCC2CCCO2)c2cc(-c3ccc4c(c3)OCO4)ccc2n1 (configuration not stated) the Potency was 50.1 nM (active).
For c1cncc(CNc2nccc(-c3ccc4c(c3)OCO4)n2)c1, the Potency was 15.9 nM (active).
For Cc1nc(CNc2ncnc3ccc(-c4ccc5c(c4)OCO5)cc23)cs1, the Potency was 25 nM (active).
FC(F)(F)c1cc(Br)cc(Nc2nccc(-c3ccc4c(c3)OCO4)n2)c1 was tested, and the Potency was 85.5 nM (active).
With COc1ccc(-c2ccnc(NCc3ccc(Cl)c(Cl)c3)n2)cc1OC the Potency was “inactive”.
